The nature of assay [1]: qHTS assay to identify small molecule agonists of the estrogen receptor alpha (ER-alpha) signaling pathway in the presence of an antagonist - cell viability counter screen (AID 1259386).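 Also: cells exposed to compounds for 22 h at 37 °C before the viability read; nearly all actives have a fitted effect of over 30% in size.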 Also: potency is read from the fitted curve at half-maximal effect. Summed up: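 Cell viability in VM7Luc4E2 cells (endogenous full-length ER-alpha) measured by CellTiter-Fluor fluorescence in the same wells as the luciferase screen. Cells pre-cultured 5 days in charcoal-stripped serum, then treated 22 h with compounds at 15 concentrations plus 10.0nM ICI-182,780.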
In general terms: In qHTS, concentration-response curves come from the screen itself.

Assay [2] deals with Progesterone receptor (Homo sapiens) (UniProt P06401). Put plainly: qHTS assay to identify small molecule agonists of the progesterone receptor (PR) signaling pathway (AID 1346784; calls by dose curve; also: nearly all actives have a fitted effect of over 30% in size; also: potency is read from the fitted curve at half-maximal effect). An outline of the steps: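 Fluorescence from LiveBLAzer B/G FRET substrate cleavage (2 hr, RT) reported PR activation in PR-UAS-bla HEK 293T cells treated 16 hr at 37C/5% CO2 with compounds; medium contained 2% charcoal-stripped FBS.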
Chain of Progesterone receptor (Homo sapiens) (P06401 whole entry, looked up): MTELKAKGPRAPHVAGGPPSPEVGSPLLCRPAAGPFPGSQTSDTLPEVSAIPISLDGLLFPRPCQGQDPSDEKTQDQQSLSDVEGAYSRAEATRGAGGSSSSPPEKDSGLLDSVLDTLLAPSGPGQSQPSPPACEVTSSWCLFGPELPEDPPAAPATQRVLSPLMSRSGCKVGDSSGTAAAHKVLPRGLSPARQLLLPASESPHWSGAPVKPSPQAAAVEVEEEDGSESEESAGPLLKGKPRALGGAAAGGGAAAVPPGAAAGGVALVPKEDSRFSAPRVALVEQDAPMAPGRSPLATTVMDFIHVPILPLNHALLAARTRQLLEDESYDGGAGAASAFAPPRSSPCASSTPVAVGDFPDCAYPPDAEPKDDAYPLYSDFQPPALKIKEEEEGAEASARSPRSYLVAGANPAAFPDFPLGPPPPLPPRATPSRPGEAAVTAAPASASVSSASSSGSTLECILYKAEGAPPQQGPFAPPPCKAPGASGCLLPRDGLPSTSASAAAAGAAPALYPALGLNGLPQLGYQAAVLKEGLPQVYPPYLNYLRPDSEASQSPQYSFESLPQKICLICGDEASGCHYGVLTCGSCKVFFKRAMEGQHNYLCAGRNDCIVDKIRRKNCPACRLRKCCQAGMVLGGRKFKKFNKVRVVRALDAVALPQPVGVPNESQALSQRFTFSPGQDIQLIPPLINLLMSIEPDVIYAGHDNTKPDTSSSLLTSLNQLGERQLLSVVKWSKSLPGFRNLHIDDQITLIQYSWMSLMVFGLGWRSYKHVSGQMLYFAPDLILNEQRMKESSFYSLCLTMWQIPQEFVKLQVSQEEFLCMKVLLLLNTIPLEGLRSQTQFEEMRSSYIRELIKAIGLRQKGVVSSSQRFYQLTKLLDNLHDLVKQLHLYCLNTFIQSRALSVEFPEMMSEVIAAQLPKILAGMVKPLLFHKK

Assay [3] is described as follows: qHTS assay to identify small molecule antagonists of the progesterone receptor (PR) signaling pathway - cell viability counter screen (AID 1346798). Also: nearly all actives have a fitted effect of over 50% in size. Also: potency is read from the fitted curve at half-maximal effect. An outline of the steps: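 CellTiter-Glo luminescence; PR-UAS-bla HEK293T, 3,000 cells/well; compound + R5020, 16 hr, 37C/5% CO2; 30 min RT before read.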
Assay [4] in a line: qHTS assay to identify small molecule agonists of the progesterone receptor (PR) signaling pathway - cell viability counter screen (AID 1346799; calls by dose curve; also: nearly all actives have a fitted effect of over 45% in size; also: potency is read from the fitted curve at half-maximal effect). Summed up: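 In parallel with the beta-lactamase readout, cytotoxicity toward PR-UAS-bla HEK293T cells was measured by CellTiter-Glo luminescence following 16 hr compound incubation in 2% charcoal-stripped FBS medium.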
Assay [5] can be described thus: qHTS assay to identify small molecule antagonists of the TGF-beta/Smad signaling pathway - cell viability counter screen (AID 1346824). Also: nearly all actives have a fitted effect of over 50% in size. Also: potency is read from the fitted curve at half-maximal effect. Summed up: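 SBE-bla HEK 293T cells were plated overnight at 37 C, then given compounds in DMSO plus TGF-beta1 (added as 0.25 ng/mL solution) for 5 hr. After the bla read, CellTiter-Glo was added to the same wells and luminescence read after 30 min at room temperature.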

Assay [6] can be described thus: qHTS assay to identify small molecule agonists of the TGF-beta/Smad signaling pathway (AID 1346859; active = well fitted activation curve with a large enough effect in the signal ratio in the repeat runs, not every such curve was filed as active; the % refers to the signal ratio; also: series mostly up to about 77 µM). Summed up:
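After overnight seeding, SBE-bla HEK 293T cells are dosed with compounds in DMSO and kept 5 hr at 37 C, 5% CO2. LiveBLAzer-type FRET substrate is then applied for 2 hr at room temperature.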

Assay [7] in a line: qHTS assay to identify small molecule agonists of the TGF-beta/Smad signaling pathway - cell viability counter screen (AID 1346829). Also: nearly all actives have a fitted effect of over 45% in size. Also: potency is read from the fitted curve at half-maximal effect. An outline of the steps:
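Cytotoxicity counter screen: CellTiter-Glo luminescence (30 min, room temperature) measured in the SBE-bla HEK 293T reporter wells after 5 hr compound treatment at 37 C and the 2 hr substrate step.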

For assay [8], the target named is Thyrotropin-releasing hormone receptor (Homo sapiens) (UniProt P34981). Put plainly: qHTS assay to identify small molecule antagonists of the thyrotropin-releasing hormone receptor (TRHR) signaling pathway (AID 1346877; active = well fitted inhibition curve with a large enough effect in the repeat runs, not every such curve was filed as active; also: potency is read from the fitted curve at half-maximal effect). An outline of the steps: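 TRHR-expressing HEK293 cells loaded with calcium dye for 2 h at 37 C; compounds pre-incubated 5 min at room temperature before TRH challenge at 1 nM final. Intracellular calcium fluorescence read kinetically for 3 min; 15 concentrations in triplicate.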
Chain of Thyrotropin-releasing hormone receptor (Homo sapiens) (P34981 whole entry, looked up): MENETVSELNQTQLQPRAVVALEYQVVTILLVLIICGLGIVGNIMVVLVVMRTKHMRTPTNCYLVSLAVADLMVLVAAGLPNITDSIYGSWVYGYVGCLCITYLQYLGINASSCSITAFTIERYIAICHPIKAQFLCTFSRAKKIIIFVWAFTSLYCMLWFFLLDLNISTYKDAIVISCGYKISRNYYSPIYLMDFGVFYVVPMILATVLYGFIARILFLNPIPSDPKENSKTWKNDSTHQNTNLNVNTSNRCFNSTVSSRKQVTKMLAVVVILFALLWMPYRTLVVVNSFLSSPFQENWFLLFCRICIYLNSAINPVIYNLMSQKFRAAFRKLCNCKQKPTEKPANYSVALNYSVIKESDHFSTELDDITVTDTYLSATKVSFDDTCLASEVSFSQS

For assay [9] the target is unchanged. Put plainly: qHTS assay to identify small molecule agonists of the thyrotropin-releasing hormone receptor (TRHR) signaling pathway (AID 1346891; calls by dose curve; also: potency is read from the fitted curve at half-maximal effect; as to activation: series mostly up to about 58 µM). An outline of the steps: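 Compounds were tested as agonists at 15 concentrations, in triplicate, on TRHR-Hek293 cells; calcium-sensitive dye fluorescence was recorded for 3 min following addition.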
Assay [10] has as its target Progesterone receptor (Homo sapiens) (UniProt P06401). Briefly: qHTS assay to identify small molecule antagonists of the progesterone receptor (PR) signaling pathway (AID 1346795; active = well fitted inhibition curve with a large enough effect in the signal ratio in the repeat runs, not every such curve was filed as active; the % refers to the signal ratio; also: potency is read from the fitted curve at half-maximal effect). Summed up: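 Fluorescence intensity measured 2 hr after adding beta-lactamase FRET substrate to PR-UAS-bla HEK293T cells that had been co-treated 16 hr with compound and 1 nM R5020 (final concentration) in 2% charcoal-stripped FBS.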

The values that follow come from PubChem BioAssay (Tox21).

Values joined by “and” are separate entries in the source; they are usually repeats but may differ in a detail not shown here. Equal entries are not always repeated. Records with an inconclusive call do not appear. Some compounds were tested as several samples or in several runs, with calls that do not always agree. Active and inactive are the calls of the source. Unless noted, calls follow the shape of the dose curve; as a rule, active = well fitted curve in the direction sought with a large enough effect in the repeat runs; inconclusive = weak or mixed curves; inactive = no such curve, though single readings can be large; an effect the other way counts as inactive or inconclusive.

As for `ClC1=C(Cl)C2(Cl)C3C(Cl)C=CC3C1(Cl)C2(Cl)Cl` (configuration not stated), the Potency entry in [1], in [2], in assay [3], in [4] and in assay [5] was “inactive” in each case. For the same compound, in [6], the call was inactive.
As for `Cc1cc(C)cc(OP(=O)(Oc2cc(C)cc(C)c2)Oc2cc(C)cc(C)c2)c1`, the Potency entry in [1], in assay [2], in assay [3], in assay [5] and in assay [7] was “inactive” in each case. In addition, in assay [6], the compound was classed as inactive.
Regarding `Cn1cc(C2=C(c3cn(C4CCN(Cc5ccccn5)CC4)c4ccccc34)C(=O)NC2=O)c2ccccc21`, the Potency result in assay [1], in assay [2], in assay [5] and in assay [7] was “inactive” each time.
Turning to `OC(Cc1ccccc1Cl)(Cn1cncn1)C1(Cl)CC1` (configuration not stated), the Potency result in assay [1], in assay [2], in assay [5] and in [7] was “inactive” throughout. For the same compound, the compound was called inactive in assay [6].
With `Cc1ccc(CCl)cc1`, the Potency result in assay [1], in assay [2], in assay [3], in assay [5] and in assay [7] was “inactive” each time. Besides, in assay [6], the result was inactive.
For the compound `CCCCOCN(C(=O)CCl)c1c(CC)cccc1CC`, the Potency result in assay [1], in assay [2], in assay [3], in assay [5] and in assay [7] was “inactive” in each case.
`CC1(C)[C@H](C(=O)O[C@H](C#N)c2cccc(Oc3ccccc3)c2)[C@@H]1/C=C(\Cl)C(F)(F)F`: the Potency entry in assay [1], in [2], in [3], in assay [5], in assay [8] and in [9] was “inactive” throughout. Moreover, the compound was classed as inactive in [6].
On to `C[C@]12CC[C@H](O)C[C@H]1CC[C@@H]1[C@@H]2C[C@@H](O)[C@]2(C)[C@@H](C3=CC(=O)OC3)CC[C@]12O`, for which the Potency entry in assay [1], in assay [2], in [8] and in assay [9] was “inactive” throughout. Further, the Potency in assay [3] was 1.72 µM (active).
For `CC(C)(C)c1ccc(CSc2cnn(C(C)(C)C)c(=O)c2Cl)cc1`, in assay [1], the Potency was 2.43 µM (active). For the same compound, the Potency result in assay [2], in assay [3], in assay [5] and in [9] was “inactive” each time. Moreover, the compound was called inactive in assay [6].
As for `CC(=O)Nc1ccc2c(c1)Cc1ccccc1-2`, the Potency result in [1], in [2], in assay [3], in [5], in assay [7] and in assay [8] was “inactive” in each case. Besides, in assay [9], the Potency result is “inactive”. Besides, the compound was called inactive in [6].
As for `CN(C)c1ccc(N=Nc2ccccc2)cc1`, in assay [1], the Potency is 48.6 µM (active). For the same compound, the Potency result in assay [2], in [3], in assay [5], in assay [7] and in [9] was “inactive” each time.
In the case of `Clc1ccc(-c2ccc(Cl)c(Cl)c2Cl)c(Cl)c1Cl`, the Potency entry in [1], in assay [2], in assay [5], in [7], in assay [8] and in [9] was “inactive” throughout. In assay [3], the Potency is 23.2 µM (active).
`CC(=O)c1ccc(-c2ccccc2)cc1`: the Potency result in [1], in assay [2], in [3], in assay [5] and in [7] was “inactive” throughout.
As to `Cn1[nH]nnc1=S`, the Potency result in assay [1], in [2], in assay [5], in assay [7], in assay [8] and in [9] was “inactive” in each case. In addition, in assay [6], the compound was called inactive.
In the case of `O=c1oc2ccccc2c(O)c1Cc1c(O)c2ccccc2oc1=O`, the Potency result in assay [1], in assay [2], in assay [5] and in assay [7] was “inactive” each time. The compound was called inactive in assay [6].
As to `Oc1ccc2ccc3cccc4ccc1c2c34`, the Potency entry in [1], in assay [2], in assay [3], in [4], in assay [5] and in [8] was “inactive” each time. Further, the Potency entry in [9] is “inactive”.
As to `CCCCCCCCCCCCCCCC[N+](C)(C)C`, the Potency entry in assay [1] and in assay [2] was “inactive” throughout. Also, the Potency is 29.8 µM (active) in assay [3]; “inactive and 54.9 µM (active)” in assay [7]; “inactive and 30.1 µM (active)” in [8]; “inactive and 27.5 µM (active)” in assay [9].
On to `O=[N+]([O-])c1ccc2ccc3cccc4ccc1c2c34`, for which the Potency in assay [1] is 38.5 µM (active). The Potency result in assay [2], in assay [3], in assay [4], in assay [5], in assay [7] and in assay [8] was “inactive” in each case. The Potency result in assay [9] was “inactive”.
For the compound `[Cl][Sb]([Cl])[Cl]`, the Potency in [1] was 54.5 µM (active). Moreover, the Potency result in [2], in [3], in [5], in [7], in [8] and in assay [9] was “inactive” in each case. Besides, the result in assay [6] was inactive.
Turning to `C[C@@H]1O[C@@H](O[C@H]2C[C@@H](O)[C@]3(CO)[C@H]4[C@H](O)C[C@]5(C)[C@@H](C6=CC(=O)OC6)CC[C@]5(O)[C@@H]4CC[C@]3(O)C2)[C@H](O)[C@H](O)[C@H]1O`, the Potency entry in assay [1], in assay [2], in [8] and in [9] was “inactive” in each case. The Potency in assay [3] was 81.9 nM (active) and 150 nM (active); in [4], 116 nM (active) and 168 nM (active).
For `OC(c1ccc(Cl)cc1)(c1ccc(Cl)cc1)C(Cl)(Cl)Cl`, the Potency result in assay [1], in assay [2], in assay [5] and in assay [7] was “inactive” each time.
In the case of `CCC(C)c1cc(C(C)(C)C)cc(-n2nc3ccccc3n2)c1O` (configuration not stated), the Potency result in [1], in assay [2], in assay [3], in assay [5], in [7] and in assay [8] was “inactive” throughout. In addition, in assay [9], the Potency result is “inactive”.
`CC(=[OH+])/C=C(/C)[O-].CC(=[OH+])/C=C(\C)[O-].CC(=[OH+])/C=C(\C)[O-].[Fe]`: the Potency entry in assay [1], in [2], in assay [3], in assay [5] and in assay [7] was “inactive” each time.
In the case of `S=C(SSC(=S)N1CCCCC1)N1CCCCC1`, the Potency result in assay [1], in assay [2] and in assay [5] was “inactive” throughout. In addition, in assay [3], the Potency is 0.531 µM (active). For the same compound, the result in [6] was inactive.
As to `C[C@@H](Oc1ccc(Cl)cc1Cl)C(=O)O`, the Potency entry in assay [1], in [2], in assay [3], in [4], in assay [5] and in [7] was “inactive” in each case. Further, the Potency result in assay [8] and in assay [9] was “inactive” each time.
For the compound `CN(C)CCc1c[nH]c2cccc(O)c12`, the Potency result in [1], in assay [2], in assay [5] and in [7] was “inactive” in each case. Further, the result in assay [6] was inactive.
As to `C[C@@H]1O[C@@H](O[C@@H]2C=C3CC[C@@H]4[C@H](CC[C@]5(C)[C@@H](c6ccc(=O)oc6)CC[C@]45O)[C@@]3(C)CC2)[C@H](O)[C@H](O)[C@H]1O`, the Potency result in assay [1], in assay [2], in assay [8] and in [9] was “inactive” each time. In addition, the Potency in [3] was 0.0133 µM (active); in assay [4], 16.8 nM (active).
Consider `C[C@H]1O[C@@H](O[C@H]2[C@@H](O)C[C@H](O[C@H]3[C@@H](O)C[C@H](O[C@H]4CC[C@@]5(C)[C@H](CC[C@@H]6[C@@H]5CC[C@]5(C)[C@@H](C7=CC(=O)OC7)CC[C@]65O)C4)O[C@@H]3C)O[C@@H]2C)C[C@H](O)[C@@H]1O`, for which the Potency result in [1], in assay [2] and in assay [9] was “inactive” in each case. The Potency in assay [3] was 38.8 nM (active) and 94.4 nM (active).
Take `CC1(C)C(/C=C(\Cl)C(F)(F)F)C1C(=O)OC(C#N)c1cccc(Oc2ccccc2)c1` (configuration not stated): the Potency result in assay [1], in assay [2], in assay [3], in assay [5], in assay [7] and in assay [9] was “inactive” in each case. Besides, the call in assay [6] was inactive.
In the case of `CN(CCCC(O)c1cccnc1)N=O` (configuration not stated), the Potency entry in assay [1], in assay [2], in assay [3], in [5], in [7] and in assay [9] was “inactive” in each case. Also, the call in [6] was inactive.
Regarding `COC12CC[C@@]3(C[C@@H]1C(C)(O)C(C)(C)C)[C@H]1Cc4ccc(O)c5c4[C@@]3(CCN1CC1CC1)[C@H]2O5` (some centres not stated), the Potency in assay [1] was 60.7 µM (active); in assay [3], 43 µM (active); in [4], 38300 nM (active); in assay [5], 48.6 µM (active); in [7], 38.6 µM (active). Further, the call in assay [6] was inactive.
`CCCN(CCC)CCc1c[nH]c2ccccc12`: the Potency entry in assay [1], in assay [2], in [5], in [7] and in assay [9] was “inactive” throughout.
Turning to `Oc1c(Br)c(Br)c(Br)c(Br)c1Br`, the Potency result in assay [1], in assay [5], in assay [7] and in assay [9] was “inactive” throughout. Further, the Potency in [10] is 27.5 µM (active).
Take `C[C@]12Cc3nonc3C[C@@H]1CC[C@@H]1[C@@H]2CC[C@@]2(C)[C@H]1CC[C@]2(C)O`: the Potency result in assay [1], in assay [8] and in [9] was “inactive” throughout. In addition, the Potency in assay [2] is 1.19 µM (active). The outcome in assay [6] was inactive.
